# Assay results taken from PubChem BioAssay AID1578 (Sanford-Burnham Center for Chemical Genomics, 2009).
# Screen size: about 290,000 compounds; about 3,000 (1%) were called active. No stated cut-off is given here; in the data, active means inhibition mostly above about 36% (no sharp cut-off); inactive means mostly below about 34%. Only a selection was taken, and actives are over-represented in it overall.
# Experiment: inhibition of NOD1-driven NF-kB reporter – cell-based, luminescence, uHTS, primary screen (AID 1578);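 further: HEK-293T reporter cells stimulated with the NOD1 agonist gamma-tri-DAP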
# Settings: NOD1-driven NF-kB luciferase reporter cells, at 4 µM, hits give high values
row,SMILES,inhibition
1,C=C(C)CNC(=O)c1ccc(OC2CCN(S(=O)(=O)N(C)C)CC2)cc1,-27.4% (inactive)
2,Cc1cc(=O)[nH]c(N/N=C/c2cn(CCC#N)nc2-c2ccccc2)n1,-41.6% (inactive)
3,Cn1nccc1C(=O)NC1CCCc2c1cnn2-c1cc(F)cc(F)c1 (stereo not drawn),35.1% (inactive)
4,Cn1c(=O)c2c(nc3n2CC(COc2ccccc2)O3)n(C)c1=O (stereo not drawn),-8.7% (inactive)
5,COc1ccc(C(=O)Nc2c(N)nc(SCC(=O)N3CCCCCC3)[nH]c2=O)cc1OC,-4.3% (inactive)
6,CCCOc1ccc(/C=C/C(=O)Nc2ccc([N+](=O)[O-])cc2C)cc1,0.8% (inactive)
7,COc1ccc2c(C)cc(SC3CCOC3=O)nc2c1 (stereo not drawn),-1.1% (inactive)
8,CCC(=O)Nc1nc2ccccc2n1Cc1ccccc1,23.4% (inactive)
9,O=C(NNC(=O)c1cc(Br)ccc1Cl)c1csc(N2CCOCC2)n1,-14.6% (inactive)
10,COc1cc(OC)cc(C(=O)O/N=C(\N)c2ccccn2)c1,-12.2% (inactive)
11,COc1cc(/C=C/C(=O)c2ccc(O)cc2)ccc1OCC#N,29.2% (inactive)
12,O=C(O)c1cccc(N2C(=O)/C(=C/c3ccc([N+](=O)[O-])cc3)C=C2c2ccccc2)c1,55.4% (active)
13,Cc1cccc(NC(NC(=O)c2ccccc2[N+](=O)[O-])C(Cl)(Cl)Cl)c1 (stereo not drawn),-3.9% (inactive)
14,COc1ccc(-c2cn3c4c(sc3n2)CCCC4)cc1,1.4% (inactive)
15,CCOC(=O)/C(=N/Nc1ccccc1)N1CCCc2ccccc21,90.5% (active)
16,COc1ccc(-c2nnc(Nc3nc4c(OC)cccc4s3)o2)cc1,-20.8% (inactive)
17,CC1=C(C)C(=O)C(CCCCC#CCCCC#CCO)=C(C)C1=O,-6.7% (inactive)
18,C=CCN(CC=C)C(=O)c1ccc(OC2CCN(S(=O)(=O)N(C)C)CC2)cc1,-27.3% (inactive)
19,O=C(Nc1cccnc1)Nc1cc(Cl)cc(Cl)c1,76.8% (active)
20,CCn1cc(Br)c(C(=O)Nc2sc3c(c2C(N)=O)CCCC3)n1,-18.1% (inactive)
21,CC(CCc1ccccc1)NC(=O)CN1CCSc2ccccc21 (stereo not drawn),8% (inactive)

row,SMILES,inhibition
1,Cc1ccc(C)c(OCC(=O)Nc2cccc(S(=O)(=O)NC3=NCCCCC3)c2)c1,-2.9% (inactive)
2,CCOC(=O)c1[nH]ncc1CN1CCCC(C(=O)c2ccc(OC)c(OC)c2)C1 (stereo not drawn),111% (active)
3,CCCCNC(=O)Nc1c(C(=O)OCC)[nH]c2ccccc12,-25.1% (inactive)
4,Cc1ccc(N2CN=c3s/c(=C\c4ccccn4)c(=O)n3C2)cc1,-21.2% (inactive)
5,CC1CC(=O)N(CC(=O)NCc2ccccc2)c2ccccc2S1(=O)=O (stereo not drawn),-32.8% (inactive)
6,O=C(NC(CO)c1ccccc1)c1ccco1 (stereo not drawn),3% (inactive)
7,Nc1cccc(Nc2ncnc3ccccc23)c1,3% (inactive)
8,COc1ccc(/C=C/c2c([N+](=O)[O-])c(=O)n(C)c(=O)n2C)cc1,-2.9% (inactive)
9,CCCCCCCCCC[N+](C)(C)CC/C=C1/c2ccccc2Sc2ccc(Cl)cc21,-0.8% (inactive)
10,CN1C/C(=C/c2cccnc2)C(=O)/C(=C/c2cccnc2)C1,37% (inactive)
11,CN(C)C(CNc1ncnc2sccc12)c1ccccc1 (stereo not drawn),4% (inactive)
12,CNC(=S)N/N=C1\C(=O)c2cccc3cccc1c23,98.1% (active)
13,Oc1ccc(C[C@@H]2CNC(=S)N2CCCCC2CCCCC2)cc1,-30.3% (inactive)
14,CC(=O)c1c(C)[nH]c(C(=O)Nc2ccc(C)c(S(=O)(=O)N(C)C)c2)c1C,-63.3% (inactive)
15,O=C(O)c1ccc(N=Nc2c(-c3ccccc3)[nH]oc2=O)cc1,-2.7% (inactive)
16,CCOC(=O)C1CCCN(C(=O)CCCn2nnnc2CN2CCC(C)CC2)C1 (stereo not drawn),-6.9% (inactive)
17,CC1(C)CC(=O)C(C(c2ccccc2F)C2C(=O)CC(C)(C)CC2=O)C(=O)C1,0.7% (inactive)
18,O=C(CC1C(=O)NCCN1Cc1cccc(F)c1)NC1CCC1 (stereo not drawn),-28.3% (inactive)
19,Cc1noc(-c2ccccc2)c1NC(=O)Nc1ccccc1,2% (inactive)
20,O=C(Nc1cccnc1)c1ccc(COc2ccccc2Br)cc1,-8.4% (inactive)
21,CCC(C)[C@H](NC(=O)Nc1ccccc1F)C(=O)O (stereo partly drawn),-12.6% (inactive)

row,SMILES,inhibition
1,Cc1ccc(C(=O)CCC(=O)Nc2ccc(Cl)c(S(=O)(=O)Nc3cccc(Cl)c3)c2)cc1,19.9% (inactive)
2,O=C(COC(=O)c1ccc(S(=O)(=O)N2CCc3ccccc3C2)cc1)NC1CCS(=O)(=O)C1 (stereo not drawn),3.9% (inactive)
3,Nc1nc(SCC(=O)Nc2ncc(C(F)(F)F)cc2Cl)n[nH]1,65.2% (active)
4,CNC(=O)CSc1nc2cc(S(=O)(=O)Nc3ccc(OC)cc3)ccc2o1,-1.2% (inactive)
5,CCCNC(=S)NC1CC2CCC(C1)N2Cc1ccccc1 (stereo not drawn),0.5% (inactive)
6,O=C(NNC(=O)C12CC3CC(CC(C3)C1)C2)c1cnccn1,-14.6% (inactive)
7,CC(C)C[C@@H](N)c1nnc(SCC(=O)c2ccc(Cl)cc2)o1,-21.8% (inactive)
8,c1ccc(COc2cccc(CNCc3cccnc3)c2)cc1,-20% (inactive)
9,C#CCSc1ncc(S(=O)(=O)c2ccccc2)c(=O)[nH]1,7.6% (inactive)
10,COc1ccc(/C=N/Nc2nc(C(=O)O)cs2)cc1,-35.9% (inactive)
11,CCOC(=O)/C(C#N)=N/Nc1c(S(=O)(=O)Cc2ccco2)csc1C(=O)OC,-12.9% (inactive)
12,N#Cc1c(N)nc(Sc2ccc(Cl)cc2)c(C#N)c1-c1ccccc1Cl,83.1% (active)
13,C=CCNC(=O)COc1ccc(Oc2ccccc2)cc1,52.1% (active)
14,Cn1c(SCC(=O)NC(=O)CN2CCCC2=O)nnc1-c1ccc(F)cc1,-11.6% (inactive)
15,CC(=O)Nc1cc2ccccc2oc1=O,-32.2% (inactive)
16,Cc1cc(Cl)ccc1C(=O)C1CCCN(C(=O)c2cscn2)C1 (stereo not drawn),-13.1% (inactive)
17,O=C(NC(=S)Nc1ccccn1)c1ccccc1,-7.6% (inactive)
18,Cc1ccc(-c2csc(C3=C(O)CN(NC(=O)c4ccc([N+](=O)[O-])cc4)C3=N)n2)cc1,3.2% (inactive)
19,Cc1cc(Cl)ccc1NC(=S)N1CCN(Cc2ccccc2)CC1,-13.4% (inactive)
20,NC(=O)Nc1ccc(C(=O)OCC(=O)N(Cc2ccccc2)C2CCS(=O)(=O)C2)cc1 (stereo not drawn),-20.7% (inactive)
21,Cc1cc2oc(=O)cc(Cn3ncc(Cl)c(Cl)c3=O)c2cc1Cl,56.2% (active)
